Test results reported in PMC7819943, “Rice protein-binding microarrays: a tool to detect cis-acting elements near promoter regions in rice”.
Whole data set: some 68,000 sequences, median “fluorescence intensity (a.u.)” near 9,100, cut for the highest 2% near 16,000. For the sample, the highest values were picked, then their nearest neighbours and some sequences at random.

biological target: OsWRKY34 (Oryza sativa, UniProt Q0JBA9 1-250); test: protein-binding microarray (RPBM); PBS, 2% BSA, 51.3 ng/ul salmon testes DNA, 50 uM zinc acetate, 200 nM TF, 25 C, 1 h; high values mean tight binding; details: protein: recombinant; tags: N-terminal polyhistidine and DsRed monomer fusion (pET32a); label: CyDye5-dUTP incorporated in the synthesized complementary strand; 3' TTTTT single-stranded linker to array surface; dsDNA, one strand shown
Summary of the method: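 In PBS with 2% BSA, salmon testes DNA and 50 µM zinc acetate, 200 nM protein was incubated on a custom Agilent array at 25 °C for 1 h and then washed off. The array had been made double-stranded by primer extension with Cy5-dUTP and blocked with 2% BSA. The proteins were transcription factors fused N-terminally to polyhistidine and DsRed, expressed in E. coli BL21-CodonPlus and purified on Ni–NTA. The binding signal is per-feature fluorescence intensity (arbitrary units) from an Axon 4000B scanner.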

OsWRKY34, sequence (Q0JBA9 entry or part of it): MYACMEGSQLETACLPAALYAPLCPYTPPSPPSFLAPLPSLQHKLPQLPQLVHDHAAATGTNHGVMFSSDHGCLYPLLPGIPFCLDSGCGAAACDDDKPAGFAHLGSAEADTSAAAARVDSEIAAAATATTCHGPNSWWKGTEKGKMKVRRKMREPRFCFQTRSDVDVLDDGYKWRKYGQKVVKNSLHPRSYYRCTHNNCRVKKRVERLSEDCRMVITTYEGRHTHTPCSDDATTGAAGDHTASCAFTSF

Sequence	binding signal
GCCGTTTCTTCTTTCTTTTTTTTTTCCGTGTGTGTCGTTTCGGAGTCACCTAGTGCAG	16600 fluorescence intensity (a.u.)
TGTGTGGTAGTTCGGGGTGGACCTACTTCTAATTATTGGGCGGAGTCACCTAGTGCAG	14100 fluorescence intensity (a.u.)
ATTCTCAAATACCACTCGGGCCCACATGTCAGCCTTACTCCGGAGTCACCTAGTGCAG	8200 fluorescence intensity (a.u.)
ACCATGGGCGCACACGCTTCACTGCGTCTTTTTCCATCCACGGAGTCACCTAGTGCAG	8320 fluorescence intensity (a.u.)
GCAACCACTGTCTCGCTCTCCGCCGCCATCGCCGCCGCCGCGGAGTCACCTAGTGCAG	10500 fluorescence intensity (a.u.)
GTGTATGTATATATGAGTATGTGTGTTTATATTGTATTTTCGGAGTCACCTAGTGCAG	8460 fluorescence intensity (a.u.)
GTGGTGGGTGGTGGCCGCGCTGCTGCGCGGTGGGTCGCATCGGAGTCACCTAGTGCAG	11400 fluorescence intensity (a.u.)
TAGTTCATCCTTGACATCAAGTGGGTTGCTAGTCTCATTCCGGAGTCACCTAGTGCAG	9450 fluorescence intensity (a.u.)
TCCCGCTTCTCCTCCGTCGCTCTCCGCCGCCGCCGCCACCCGGAGTCACCTAGTGCAG	10200 fluorescence intensity (a.u.)
GAAAGATGATTTGGCAAGTAAATAAATAAGAAAAGAGAAGCGGAGTCACCTAGTGCAG	62600 fluorescence intensity (a.u.)
CTTTTTAGCATATGTTTGACCGTTTGTCTTATTTAAAATACGGAGTCACCTAGTGCAG	9700 fluorescence intensity (a.u.)
ATCGCCGCAACCACCAACCTCTCGAGGCCGTTCGAATCCCCGGAGTCACCTAGTGCAG	12300 fluorescence intensity (a.u.)
GTCTCTTCTCTTCTCTCGTGCAAGGCCGGCAGTGTACCGTCGGAGTCACCTAGTGCAG	9270 fluorescence intensity (a.u.)
TTGGTTTGGTTGCTCCTCGCGCTGTTATTGGTTGCTCCTCCGGAGTCACCTAGTGCAG	19900 fluorescence intensity (a.u.)
ATATATCCATGCGAACTTCGCTCCAATAGTGAATTTTATCCGGAGTCACCTAGTGCAG	8900 fluorescence intensity (a.u.)
ACATTCTCTTATACCCATCACAATCATTTGCTCAATAGGGCGGAGTCACCTAGTGCAG	8620 fluorescence intensity (a.u.)
TAGGAGGTGGCGGCCGGTGGTGGCGGATCCGGCGGCGGGGCGGAGTCACCTAGTGCAG	8840 fluorescence intensity (a.u.)
TACTGGGGAATCGGTGGTGGTGGCGGCGGCGGTGGCGGCGCGGAGTCACCTAGTGCAG	9690 fluorescence intensity (a.u.)
CTGCTGCAGTTGAGCTGTACTGTTTTGGTGGGTTGGTTTTCGGAGTCACCTAGTGCAG	13900 fluorescence intensity (a.u.)
CTCTCGGTCGTCGGCCTCGTCCTCCGGGCCGGCATTCATCCGGAGTCACCTAGTGCAG	8560 fluorescence intensity (a.u.)
CGCGCCCACCAGTCCACTCACGCGGTCACTCTCCTCCAGTCGGAGTCACCTAGTGCAG	8140 fluorescence intensity (a.u.)
CCGTTTTTTAATAGATAACGCTGTTGACTTTTTCTTATATCGGAGTCACCTAGTGCAG	11200 fluorescence intensity (a.u.)
TTTGTTGGTTGGTTTGACCCTTCCTAATCCTACCTTTGGTCGGAGTCACCTAGTGCAG	8160 fluorescence intensity (a.u.)
TCCATGCCATCTGCTGAACAGACCCATGCATCCTTCAACTCGGAGTCACCTAGTGCAG	8920 fluorescence intensity (a.u.)
CGATTATTTCACTAGAGGCAACCATACTGCTACCAAATCCCGGAGTCACCTAGTGCAG	10200 fluorescence intensity (a.u.)
ATATATATATATATATATGTGTGTATATATATATATATATCGGAGTCACCTAGTGCAG	8920 fluorescence intensity (a.u.)
TTCGTGTTTTGCTGGAGTTGGAGTTGCTGCATTGGGTTTACGGAGTCACCTAGTGCAG	10700 fluorescence intensity (a.u.)

Sequence	binding signal
GGGATGTGGCGGGCGGTGGGTCCAGGGAGGAGGAGGAGAACGGAGTCACCTAGTGCAG	15000 fluorescence intensity (a.u.)
CTTTTTTTCCAACGTTTGACCATTTGTCTTATTCAAAAAACGGAGTCACCTAGTGCAG	8560 fluorescence intensity (a.u.)
AACCTACTAGCTAGCTTAGTGTACTCTGTGTACTGTATATCGGAGTCACCTAGTGCAG	8190 fluorescence intensity (a.u.)
CTGGGAGGGAGGGGAGGGAGCGCCGCCTTTGCCACTATCGCGGAGTCACCTAGTGCAG	16900 fluorescence intensity (a.u.)
CCTGTTTTTTGTTTTTGGTGGTGGTTCCGTCTCGGTTAATCGGAGTCACCTAGTGCAG	9840 fluorescence intensity (a.u.)
TACCTGATTTGTGCATATGTTTCTTTCTGTTTTGCCCTTACGGAGTCACCTAGTGCAG	8170 fluorescence intensity (a.u.)
CTTTCCATGGTTTTTGCTCCCGCAGCCCGGGCCACTGCCCCGGAGTCACCTAGTGCAG	11600 fluorescence intensity (a.u.)
AATAATAAGAACGGTCAAACATATGCTAAAAAGTCAACGGCGGAGTCACCTAGTGCAG	11500 fluorescence intensity (a.u.)
AGGAGGTGGTATTATTTTTTTTTTGGTAGAGAGGGGAGGGCGGAGTCACCTAGTGCAG	16500 fluorescence intensity (a.u.)
ACTCATGGATGCAGGTCCACCTACATACGTACTACCACAACGGAGTCACCTAGTGCAG	8570 fluorescence intensity (a.u.)
CCCGACCCAAACCTCACCGCCGCCGTCGCCGTTGCCGCCGCGGAGTCACCTAGTGCAG	8310 fluorescence intensity (a.u.)
TTGTTAATGCTAATTTTATCAACATGTGCTTTTCTTTTTACGGAGTCACCTAGTGCAG	9500 fluorescence intensity (a.u.)
TGTGCCGCTCCGTCGTGCTCTTCGTCGCGCCACTCATCCTCGGAGTCACCTAGTGCAG	9080 fluorescence intensity (a.u.)
TTGACAATGGTTGGGGTGGTGGTGGTGTTCGCGGTGATGACGGAGTCACCTAGTGCAG	31700 fluorescence intensity (a.u.)
TTTGGGATAAATCATGAGGGGTTAAAAGTTGTTATATTTTCGGAGTCACCTAGTGCAG	10100 fluorescence intensity (a.u.)
TGCTGCTACTACATGTGGTGTGGGTGGTATGGTAGGGCCCCGGAGTCACCTAGTGCAG	9060 fluorescence intensity (a.u.)
ATGACGCCGTTGACTTTTTAACAAACGTTTGACCATTCGTCGGAGTCACCTAGTGCAG	21700 fluorescence intensity (a.u.)
TTCAATGACAATGTTGACTTTTTGACAAACGTTTAACCTTCGGAGTCACCTAGTGCAG	10200 fluorescence intensity (a.u.)
CCGTTGACTTTTTAGTACGTGTTTGATTCATTCTTAAATACGGAGTCACCTAGTGCAG	16200 fluorescence intensity (a.u.)
ATCTGTTCGTGGGTTGCTTGCTCAGTCGACCAATCGTTGACGGAGTCACCTAGTGCAG	19200 fluorescence intensity (a.u.)
GAAGAGGAGGAGGAGGAGGAGGAGGAGGAGGGGATCAATGCGGAGTCACCTAGTGCAG	8350 fluorescence intensity (a.u.)
TATTAGTGGTATATATCCCTATCAGTCATTCTGCTTGCTTCGGAGTCACCTAGTGCAG	9260 fluorescence intensity (a.u.)
CACACACTCTCCGGTTTTTTTTTCCTTTTCATTTTTTTCTCGGAGTCACCTAGTGCAG	28000 fluorescence intensity (a.u.)
CCGTTTCAAAATATTTGACACCGTTGACTTTTTAGTACGTCGGAGTCACCTAGTGCAG	26800 fluorescence intensity (a.u.)
CCTTGGGTGGGTACGGATTGGATTAGGGAGGGGAGCACAACGGAGTCACCTAGTGCAG	17600 fluorescence intensity (a.u.)
CACCACCGTGCACTTCACAATTCACACTACTCCTTCAGATCGGAGTCACCTAGTGCAG	8340 fluorescence intensity (a.u.)
CGCCTGCCTGCCGCCACCGCCACTCCACTTTGCTTCACCGCGGAGTCACCTAGTGCAG	9570 fluorescence intensity (a.u.)
